Drawing on PubChem BioAssay (NCATS), this text covers Potency and activity (max response) for 5 compounds.

Where “and” joins values, the source holds several entries; their conditions need not be identical. Equal values may be shown once. Results filed as inconclusive are left out. A number with no mark means an inactive call. Calls of active or inactive are those of the source. The call rests on the fitted dose curve; in most records, active means well fitted curve in the direction sought with a large enough effect; inconclusive means small, poorly fitted or top-dose-only effect, or another doubt; inactive means no such curve, though single readings can be large; an effect the other way counts as inactive or inconclusive.

Experiment [1] is described as follows: Viability qHTS for spleen associated tyrosine kinase inhibitor (SYKi) naive MV4-11 cells (AID 1963823). Further: nearly all actives have a fitted effect of over 40% in size. Further: potency means the concentration at half of the fitted maximal effect. An outline of the steps:
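In this viability screen, compounds acted on SYK inhibitor naive MV4-11 cells for three days (72 hr, 37 C). Remaining viable cells were measured by CellTiter-Glo luminescence following a 10 min room-temperature development.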
For orientation: Quantitative high-throughput screening tests each substance at several concentrations.

A short description of experiment [2]: Viability qHTS for spleen associated tyrosine kinase inhibitor (SYKi) drug resistant MV4-11 cells (AID 1963824). Further: nearly all actives have a fitted effect of over 35% in size. Further: potency means the concentration at half of the fitted maximal effect. An outline of the steps:
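CellTiter-Glo luminescence, read 10 min after reagent addition, reports viability after a 72 hr compound exposure. Cells are an MV4-11 line made resistant to SYK inhibition, seeded at 500 per well onto compound-containing plates.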

A short description of experiment [3]: Quantitative highthroughput screen to assess conditional lethalithy of NOMO1 cells grown in RPMI1640 with untreated serum (RPMI+s) (AID 1963876). Further: nearly all actives have a fitted effect of over 35% in size. Further: potency means the concentration at half of the fitted maximal effect.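 On Viability: 100% = DMSO wells and 0% = empty wells without cells.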 An outline of the steps: (§1)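 Each medium arm—HPLM with 10% dialyzed FBS, or RPMI1640 with 5 mM glucose and 10% untreated or dialyzed FBS—was screened against an 11-point, 3-fold compound titration for 48 h at 37 °C, with CellTiter-Glo luminescence as endpoint.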

The nature of experiment [4]: Quantitative highthroughput screen to assess conditional lethalithy of NOMO1 cells grown in Human Plasma-Like Medium with dialyzed fetal bovine serum (HPLM+ds) (AID 1963878). Further: nearly all actives have a fitted effect of over 35% in size. Further: potency means the concentration at half of the fitted maximal effect.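 On Viability: 100% = DMSO wells and 0% = empty wells on each plate.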 An outline of the steps: as §1
Experiment [5] in a line: Quantitative highthroughput screen to assess conditional lethalithy of P12 Ichikawa cells grown in Human Plasma-Like Medium with dialyzed fetal bovine serum (HPLM+ds) (AID 1963879). Further: nearly all actives have a fitted effect of over 35% in size. Further: potency means the concentration at half of the fitted maximal effect. On Viability: series mostly up to about 46 µM. As to conditions: Potency: viability. An outline of the steps: as §1
The nature of experiment [6]: Quantitative highthroughput screen to assess conditional lethalithy of P12 Ichikawa cells grown in RPMI1640 with dialyzed fetal bovine serum (RPMI+ds) (AID 1963880). Further: nearly all actives have a fitted effect of over 35% in size. Further: potency means the concentration at half of the fitted maximal effect.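 On Viability: 100% = DMSO wells and 0% = empty wells on each plate.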 To be noted: Potency: P12-Ichikawa viability. An outline of the steps: as §1
Experiment [7] is described as follows: Quantitative highthroughput screen to assess conditional lethalithy of P12 Ichikawa cells grown in RPMI1640 with untreated serum (RPMI+s) (AID 1963881). Further: nearly all actives have a fitted effect of over 35% in size. Further: potency means the concentration at half of the fitted maximal effect.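 On Viability: series mostly up to about 46 µM; 100% = DMSO wells and 0% = empty wells without cells.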 To be noted: Potency: viability. An outline of the steps:
as §1

Experiment [8] in a line: Quantitative highthroughput screen to assess conditional lethalithy of SEM cells grown in Human Plasma-Like Medium with dialyzed fetal bovine serum (HPLM+ds) (AID 1963882). An outline of the steps:
as §1

Experiment [9] is described as follows: Quantitative highthroughput screen to assess conditional lethalithy of SEM cells grown in RPMI1640 with unreated serum (RPMI+s) (AID 1963883). An outline of the steps:
as §1

Experiment [10] can be described thus: Quantitative highthroughput screen to assess conditional lethalithy of SEM cells grown in RPMI1640 with dialyzed fetal bovine serum (RPMI+ds) (AID 1963884). An outline of the steps:
as §1

Experiment [11] is described as follows: Cellular viability qHTS for adrenocortical cancer (ACC) cell line SW-13 (AID 1963989). Further: nearly all actives have a fitted effect of over 65% in size. Further: potency means the concentration at half of the fitted maximal effect.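 On activity (max response): cells grown in serum-free medium with ITS supplement; on the % scale 0 is the no-effect control and ±100 the full control effect.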 To be noted: SW-13 ACC cells viability, CellTiter-Glo, 48 h; activity (max response): stronger effect = lower value. An outline of the steps:
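SW-13 cells in ITS-supplemented serum-free DMEM were plated overnight, then exposed for 48 h at 37C to compound titrations (up to 46 uM final). Viability was read by CellTiter-Glo luminescence; four-parameter logistic fits gave IC50 and efficacy.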

Experiment [12] is described as follows: Cellular viability qHTS for adrenocortical cancer (ACC) cell line NCI-H295R (AID 1963990). Further: nearly all actives have a fitted effect of over 60% in size. Further: potency means the concentration at half of the fitted maximal effect. An outline of the steps:
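Luminescent ATP read-out (CellTiter-Glo, 20 min RT) after 48 h drug exposure of NCI-H295R cells; a titration up to 46 uM final. Data normalized to doxorubicin (100% inhibition) and DMSO (0%); 4-parameter fit gives IC50, max response.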

Experiment [13] can be described thus: Quantitative highthroughput screen to assess conditional lethalithy of NOMO1 cells grown in RPMI1640 with dialyzed fetal bovine serum (RPMI+ds) (AID 1963877).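 Further: series mostly up to about 46 µM; 100% = DMSO control wells and 0% = empty wells; nearly all actives have a fitted effect of over 30% in size.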 An outline of the steps: as §1

For the compound `CC(C)C[C@H](NC(=O)CNC(=O)c1cc(Cl)ccc1Cl)B1OC(=O)CC(CC(=O)O)(C(=O)O)O1` (some centres undefined), the Potency in [1] is 148 nM (active); in experiment [2], 118 nM (active); in experiment [3] it was 372 nM (active); in experiment [4], 372 nM (active); in experiment [5], 332 nM (active); in experiment [6] it was 296 nM (active). The Potency in experiment [7] was 296 nM (active); in experiment [8] it was 118 nM (active); in experiment [9], 93.5 nM (active); in experiment [10] it was 118 nM (active); in experiment [11] it was 1410 nM (active); in [12], 355 nM (active).
Take `COc1ccc2cc([C@H](C)C(=O)O)ccc2c1`: the Potency entry in experiment [1], in experiment [2], in experiment [3], in experiment [13], in [5] and in experiment [7] was “inactive” each time. Further, the Potency entry in experiment [12] is “inactive”. The Potency in experiment [9] was 9350 nM (active). The activity (max response) in experiment [11] was 13.9% and -10.9%.
For the compound `C=C1C(=O)[C@@]23C(CC[C@@H]1[C@H]2O)[C@@]12CO[C@]3(O)[C@@H](O)[C@@H]1C(C)(C)CC[C@@H]2O` (some centres undefined), the Potency in experiment [1] is 1320 nM (active); in [2], 1300 nM (active); in [3] it was 20900 nM (active); in experiment [4], 18700 nM (active); in experiment [5], 13200 nM (active); in experiment [6] it was 7430 nM (active). Further, the Potency was 7430 nM (active) in [7], 8330 nM (active) in experiment [8], 28200 nM (active) in [11] and 10000 nM (active) in experiment [12].
With `COc1ccc2c(c1)c(C1=C(c3c[nH]c4ccccc34)C(=O)NC1=O)cn2CCCN(C)C`, the Potency in experiment [1] was 148 nM (active); in experiment [2], 332 nM (active); in experiment [11], 15800 nM (active). Also, the Potency entry in [3], in [13], in [5] and in experiment [7] was “inactive” each time.
Take `CCOc1cc2c(c(F)c1OCC)C(=N)N(CC(=O)c1cc(N3CCOCC3)c(OC)c(C(C)(C)C)c1)C2`: the Potency is 9200 nM (active) in experiment [1]; 18.4 µM (active) and 4.68 µM (active) in experiment [2]. The Potency entry in [3], in experiment [4], in experiment [5] and in [6] was “inactive” in each case.
